Records with an inconclusive call do not appear. Calls of active or inactive are those of the source. Calls follow the shape of the dose curve; as a rule, active = well fitted activation curve with a large enough effect; inconclusive = small, poorly fitted or top-dose-only effect; inactive = no such curve, though single readings can be large or run the other way.
molecular target: D(1A) dopamine receptor (Homo sapiens) (UniProt P21728); test: HTS Assay for Allosteric Agonists of the Human D1 Dopamine Receptor: Primary Screen for Potentiators (AID 488982); details: HEK293 T-REx D1 inducible cells, calcium flux, kinetic fluorescence; series mostly up to 8.37 µM
Excerpt: Dopamine receptors (DARs) are involved in the etiology and/or therapy of a number of neuropsychiatric and endocrine disorders. For instance, all receptor-based antiparkinsonian drugs work via stimulating the […] DAR subtype whereas all FDA-approved antipsychotic agents are antagonists of this receptor. […] There are three different types of allosteric modulators that we are seeking, two of which will stimulate or augment receptor signaling, allosteric agonists and potentiators, while the third, allosteric antagonists, will attenuate receptor signaling. The present primary screening assay measures compound agonism by tracking calcium flux in a […], inducible Hek293 Trex D1 cell line.
Freshly passaged cells are plated in 1536 well black, clear bottom plates at a density of 4000 cells/well in 3 ul of complete media containing 1x tetracycline inducer. After an overnight incubation at 30 C in 5% CO2, cells are loaded with 2 ul of the no wash Calcium Assay Kit (ABD Bioquest) and incubated at room temperature for 30 to 90 minutes. A 10 cycle (1 second/cycle) baseline measurement is taken and then the FDSS online 1536 pintool delivers 23 nl of compound library (as well as dopamine controls) to the plate. The plate is measured for kinetically at 1 cycle/sec for 180 seconds and is considered to be the agonist portion of the assay (eg, compounds which activate a positive calcium response during this portion are flagged as potential agonists). Following the 180 second read, 1 ul of an EC20 of dopamine is delivered by an onboard pipette head. Measurements are taken kinetically for an additional 180 seconds.

D(1A) dopamine receptor (Homo sapiens), sequence (P21728 whole entry, looked up): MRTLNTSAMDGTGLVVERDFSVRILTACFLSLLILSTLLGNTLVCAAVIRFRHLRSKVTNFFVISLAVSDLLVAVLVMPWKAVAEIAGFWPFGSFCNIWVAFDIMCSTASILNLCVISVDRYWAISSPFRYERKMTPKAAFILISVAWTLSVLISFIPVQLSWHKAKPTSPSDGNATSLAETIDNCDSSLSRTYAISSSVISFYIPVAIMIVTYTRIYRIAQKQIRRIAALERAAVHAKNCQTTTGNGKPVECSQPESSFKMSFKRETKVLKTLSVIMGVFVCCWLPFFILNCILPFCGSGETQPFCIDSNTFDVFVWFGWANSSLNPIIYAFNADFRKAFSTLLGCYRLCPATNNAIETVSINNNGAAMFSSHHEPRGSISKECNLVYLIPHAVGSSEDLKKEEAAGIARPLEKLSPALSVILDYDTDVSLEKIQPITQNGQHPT

SMILES | outcome
Cc1cccc(/C=C/c2ccccc2)n1 | inactive
O=Nc1c(-c2c(O)[nH]c3ccccc23)[nH]c2ccccc12 | inactive
C[C@H](Cc1ccccc1)Nc1ncnc2c1ncn2[C@@H]1O[C@H](CO)[C@@H](O)[C@H]1O | inactive
N#C/C(=C\c1ccc(O)c(O)c1)C(=O)Nc1ccccc1 | inactive
C1CCC(N=C(NC23CC4CC(CC(C4)C2)C3)N2CCOCC2)CC1 | inactive
CN1C2CCCC1CC(NC(=O)c1nn(C)c3ccccc13)C2 (stereo unspecified) | inactive
N.N.O=C(O)C1(C(=O)O)CCC1.[Pt+2] | inactive
CC[N+](CC)(CC)CC | inactive
O=C1c2ccccc2C(=O)c2c(NCCc3ccc(O)cc3)ccc(NCCc3ccc(O)cc3)c21 | inactive
Nc1c(S(=O)(=O)O)cc(Nc2ccc(Nc3nc(Cl)nc(Nc4ccc(S(=O)(=O)O)cc4)n3)c(S(=O)(=O)O)c2)c2c1C(=O)c1ccccc1C2=O | inactive
CCc1ccc(/C=C2/SC(=S)NC2=O)cc1 | inactive

Source: PubChem BioAssay (NCATS)
